# Sampled rows, rich in hits. Any-hit rate of the full collection: about 5.2%.
# Tau ThT inhib – blocks human tau fibril formation measured by thioflavin T; P10636; recombinant tau K18 P301L, heparin-induced fibrillization, ThT fluorescence; Potency, µM (doses to about 57.4 µM), for inactives: at the top dose activity, negative = inhibition, usual class: inhibitors; actives 2.1% (n = 270,000); note: potency is the fitted concentration of half-maximal effect; nearly all actives have a fitted effect of over 55% in size
# Target sequence (P10636 561-689 P618L limits assumed): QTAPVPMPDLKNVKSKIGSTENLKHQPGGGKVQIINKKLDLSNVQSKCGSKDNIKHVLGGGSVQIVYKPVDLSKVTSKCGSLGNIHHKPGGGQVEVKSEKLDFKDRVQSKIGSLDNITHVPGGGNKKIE
#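 Heparin-induced (20 uM) aggregation of recombinant human K18 P301L tau, 15 uM unlabeled with 0.24 uM labeled, pH 7 acetate buffer, 6 hr at 37 C with compound. Fibrils quantified by 30 uM ThT fluorescence after 1 hr ambient incubation.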
# Coupling enz – coupling enzyme interference in Giardia aldolase counter-screen; activity change, negative = inhibition, % at 58.2 µM, hits read low; actives 0.67% (n = 290,000); coupling enzyme system counterscreen, AmpLite Red fluorescence; in the data active = activity change below about -30%
#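 Coupling enzymes only (glyceraldehyde-3-phosphate) + compound, at 57.5 uM final, 10 min RT; add substrate/coupling/AmpLite Red mix, 20 min RT; fluorescence ex 525/em 598 nm. Actives flag coupling-system interference.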
# Sfp inh – blocks B. subtilis Sfp PPTase activity. Q9F4F7. Biochemical Sfp PPTase activity, qHTS. Potency, µM, without a hit: largest response in the series, negative = inhibition, actives largely listed as inhibitors. actives 3.5% (n = 310,000);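 note: the enzyme is Sfp with the accession as filed and its product quenches rhodamine fluorescence; potency is the fitted concentration of half-maximal effect; 0% = enzyme reaction without inhibitor and -100% = no enzyme wells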
#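 Step 1, compound plus 15 nM Sfp-PPTase, 15 min, room temperature. Step 2, add rhodamine-CoA (5 uM) and BHQ-2-YbbR (12.5 uM). Step 3, read 525/598 nm fluorescence at 0 and 30 min.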
# Tau FP inhib – inhibitors of human tau fibril formation. K18 P301L tau heparin fibrillization, Alexa594 FP, 6 h. Potency, µM (series often up to 57.7 µM), without a hit: at the highest dose activity, negative = inhibition, usual class: inhibitors. actives 0.39% (n = 280,000); note: potency is the fitted concentration of half-maximal effect; nearly all actives have a fitted effect of over 55% in size
#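 Steps: dispense K18 P301L tau (15 uM plus 0.24 uM Alexa 594 tracer, final) in pH 7 sodium acetate; add compound; add heparin (20 uM final); incubate 6 hr, 37 C; add ThT (30 uM final); after 1 hr ambient, read FP.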
# Tau fluor cs – counter-screen for tau fibril formation inhibitors. Potency, µM (titrated, usually from 57.7 µM), for inactives: at the top dose activity change, negative = decrease. tau K18 P301L (four-repeat tau fragment) Alexa594 fluorescence, heparin fibrillization. actives 0.93% (n = 280,000); note: potency is the fitted concentration of half-maximal effect; nearly all actives have a fitted effect of over 55% in size
#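 Human K18 P301L tau (15 uM unlabeled plus 0.24 uM Alexa 594-labeled, final) in 100 mM sodium acetate pH 7 was mixed with compound and 20 uM heparin and incubated 6 hr at 37 C.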
# Numbers without * were called inactive; ? = inconclusive; . = no result given; [ ] = another dose, or the depositor's remark. Unless noted, calls come from the whole dose curve; as a rule, active = well fitted curve in the direction sought with a large enough effect; inconclusive = small, poorly fitted or top-dose-only effect, or another doubt; inactive = no such curve, though single readings can be large; an effect the other way counts as inactive or inconclusive. Unless noted, % is set by controls: 0 for no effect and ±100 for the full control effect.
SMILES,Tau ThT inhib,Coupling enz,Sfp inh,Tau FP inhib,Tau fluor cs
CN(C)CCN(C(=O)c1ccc(C(=O)c2ccccc2)cc1)c1nc2cc3c(cc2s1)OCCO3,.,-3,?,.,.
CCN(CC)c1ccc(N=Nc2nn(C)c(C)c2[N+](=O)[O-])cc1,16µM*,-5,-14%,10%,?
CCOc1cc(N2CCOCC2)c(OCC)cc1NC(=O)c1ccc2ccccc2n1,25µM*,-9,?,12%,?
COc1ccccc1C1=Nn2c(nnc2-c2ccccc2O)SC1,.,1,-14%,.,.
Oc1oc(-c2ccccc2)nc1C=NCc1ccccc1,-13%,1,-8%,0%,?
CCOC(=O)c1c(C)n(OCc2ccccc2)c2ccc3c(no[n+]3[O-])c12,-6%,0,79µM*,-1%,-9%
O=S(=O)(c1ccc(F)cc1)N1CCN(CC(O)COc2ccccc2F)CC1 (stereo not given),.,3,56µM*,.,.
CC(C)COP(=O)(c1ccc(N(C)C)cc1)C(O)c1ccccn1 (stereo not given),-13%,2,79µM*,2%,-1%
CC[C@H](C)[C@H](N)C(=O)N[C@H](C(=O)N[C@@H](CO)C(=O)N[C@@H](C)C(=O)N[C@H](C(=O)N[C@H](C(=O)NCC(=O)N[C@H](C(=O)N[C@@H](CC(C)C)C(=O)O)[C@@H](C)CC)C(C)C)C(C)C)[C@@H](C)CC,.,1,1%,.,.
Nc1sccc1C(=O)c1ccccc1,-16%,-4,28µM*,2%,-16%
CC(=O)c1cccc(Nc2nc(-c3cccc([N+](=O)[O-])c3)cs2)c1,4µM*,-2,-20%,4%,7.1µM*[quencher]
CC(C)(Oc1ccc(CCNC(=O)c2ccc(-c3ccccc3)o2)cc1)C(=O)O,-20%,6,15%,?,-5%
CCOC(=O)C1=C(C)Nc2ccc(C)cc2S1,16µM*,-2,50µM*,-8%,?
COC(=O)N1CCC2(CCCN(C(=O)Nc3ccccc3)C2)CC1,.,4,6%,.,.
COc1cc(/C=C2\C(=N)N3N=CSC3=NC2=O)ccc1OS(=O)(=O)c1ccccc1[N+](=O)[O-],.,7,-4%,.,.
CCN(CC)C(=O)c1sc(NC(=O)c2ccoc2C)c(C(=O)OC)c1C,?,1,32µM*,-6%,-5%
C=CCSC(=C(C#N)C#N)c1cc2c([nH]1)CCCC2,10µM*,5,-20%,-1%,?
CC1(C)CC(=O)c2cc(C(=O)Nc3ccccc3Cl)c(=O)n(-c3ccc(Cl)cc3)c2C1,-1%,.,.,-3%,-3%
COc1ccc(C(=O)NCC(=O)N=Nc2c(O)n(Cc3ccccc3)c3ccccc23)cc1OC,?,3,14%,6%,-6%
CCc1ccc(/C(C)=N\Nc2ccc([N+](=O)[O-])cc2)cc1,3.5µM*,-1,-1%,-4%,?
C#CCOc1ccc(Cl)cc1/C=C1/C(=O)ON=C1C,.,3,50µM*,.,.
COc1ccc2c(c1)c1c(c(=O)n(CCc3ccccc3)c(=O)n1Cc1ccccc1)n2C,3%,.,.,-1%,-5%
CN1CCc2c(sc3c2C(=O)NC(c2ccc(-c4ccc(Cl)cc4)o2)N3)C1 (stereo not given),3.2µM*,-6,50µM*,?,?
CN(C)c1ccc(N=Nc2ccccc2C(=O)OCC(=O)N(C)C2CCCCC2)cc1,7.9µM*,-1,-5%,12%,?
CC(/C=C1\SC(=S)N(NC(=O)c2ccncc2)C1=O)=C\c1ccccc1,10µM*,5,45µM*,-13%,?
SMILES,Tau ThT inhib,Coupling enz,Sfp inh,Tau FP inhib,Tau fluor cs
Cc1cccc(OCC(=O)Nc2ccccc2OCc2cc(=O)n3cc(C)ccc3n2)c1,2%,.,.,-5%,-10%
COc1cccc([C@@H]2Oc3ccc(Br)cc3C(=O)[C@H]2OC(=O)Nc2cc(OC)c(OC)c(OC)c2)c1,-12%,-4,9%,-10%,-26%
OC[C@@H]1OC(O)[C@@H](O)[C@H](O)[C@@H]1O (stereo not given in full),.,1,6%,.,.
COc1cccc(-c2nc(SCC(=O)NCC3CCCO3)c(-c3ccc(Cl)cc3)[nH]2)c1 (stereo not given),?,.,.,9%,13µM*[quencher]
Cc1nnc2sc(SCc3ccc(Br)cc3)nn2c1=O,-11%,4,13%,-5%,-9%
CC(C)(C)c1cc[n+](C2=C([O-])c3ccccc3C(=O)/C2=N\S(=O)(=O)c2ccccc2)cc1,16µM*,-60*,-12%,?,?
Cc1cccc(NC(=S)NCC23C=CC(O2)C2C(=O)N(c4ccc(Cl)cc4)C(=O)C23)c1 (stereo not given),-12%,1,35µM*,17%,-2%
Cc1ccc(C(CC(=O)c2ccc(Cl)cc2)C(=O)O)cc1 (stereo not given),1%,1,10%,7%,8%
Cc1ccccc1NC(=O)Cn1c(=O)oc2cc(Br)ccc21,3%,.,.,-1%,-2%
CC(C)Sc1nc2c(c(=O)[nH]c(=O)n2C)n1Cc1ccc(Cl)cc1,-4%,-1,-27%,-1%,1%
Cc1cc2c(cc1C)N(C(=O)CSc1nncn1C)C(C)(C)c1ssc(=S)c1-2,20µM*,4,-13%,4%,-22%
O=C(CSc1ncn[nH]1)c1ccccc1,-10%,1,56µM*,-12%,-4%
CCOC(=O)c1cc2c(=O)n3ccccc3nc2n(Cc2ccco2)c1=NC(=O)c1cccnc1,-14%,2,35µM*,7%,-4%
COc1ccc(OC)c(S(=O)(=O)NCC(c2cccs2)S(=O)(=O)c2ccc(F)cc2)c1 (stereo not given),-3%,.,.,-6%,-15%
CC[C@@H](C)C(N)C(=O)O (stereo not given in full),.,2,7%,.,.
COC(=O)c1ccc([C@@H]2Nc3c(OC)ccc(C)c3[C@@H]3C=CC[C@@H]32)cc1,13µM*,.,.,?,?
CCCCn1c(NC(=O)c2ccccc2)c(C#N)c2nc3ccccc3nc21,-2%,-53*,?,-6%,-13%
O=C1C(c2ccccc2)SC(=Nc2ccccc2)N1S(=O)(=O)c1ccccc1 (stereo not given),-12%,4,13µM*,-9%,-11%
CN(C)CCCCCCN(C)C,.,.,12%,.,.
COc1ccc2nc(Cl)c(C3CC(c4ccco4)=NN3C(=O)CCCC(=O)O)cc2c1 (stereo not given),-11%,1,35µM*,-5%,-8%
CCOCc1cnc(C)nc1NCC(=O)c1c(C)[nH]c2ccc(OC)cc12,2%,-49*,?,-1%,-8%
COc1cc(C2N3CC4(C)CN2CC(C)(C3)C4)ccc1O (stereo not given),5%,4,-3%,7%,10%
COc1ccc(N2CC(NC(=O)c3ccc4c(c3)OCO4)CC2=O)cc1OC (stereo not given),-4%,.,.,-5%,-2%
O=C(Nc1cccc(-c2csc(Nc3cccc(C(F)(F)F)c3)n2)c1)c1cc([N+](=O)[O-])cc(C(F)(F)F)c1,?,0,19%,6%,2.5µM*[quencher]
Cc1ccc2nc(NC(=O)c3cc(=O)c4cc(C)c(C)cc4o3)sc2c1,?,.,.,-8%,-10%
COc1ccc(-c2nc3cnc(N4CCN(C)CC4)nc3n(C)c2=O)cc1,.,-2,27%,.,.
